# “And” between values parts separate entries of the source, which are not always exact repeats. Identical values can stand only once. Records with an inconclusive call do not appear. The source holds several records for some structures; these can differ, active in one and inactive in another. The source made the active and inactive calls. How the source made its calls: active means hit-call score of the fitted dose curve at least 0.9, where 1 is the maximum; inconclusive means response in the unintended direction; inactive means score below 0.9.
# Columns and labels:
# [1] = TOX21_p53_BLA_p2_viability: Viability Assessment in the Tox21 HCT-116 p53 Agonism Beta-lactamase Assay, Phase 2 (AID 2283591);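 further: actives lower the ATP signal meaning cytotoxicity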
# Method in brief: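 HCT-116 p53-bla cells (4000/well) rested 5 h at 37C, then received compounds in DMSO (217-fold dilution) for 16 h at 37C, 5% CO2. After the CCF4 read, CellTiter-Glo was added; ATP luminescence was read after 30 min at room temperature.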
# [2] = target: Cellular tumor antigen p53 (Homo sapiens) (UniProt P04637); experiment: TOX21_p53_BLA_p2_ratio: Tox21 HCT-116 p53 Agonism Beta-lactamase Assay, Ratio, Phase 2 (AID 2283592)
# Chain of Cellular tumor antigen p53 (Homo sapiens) (P04637 whole entry, looked up): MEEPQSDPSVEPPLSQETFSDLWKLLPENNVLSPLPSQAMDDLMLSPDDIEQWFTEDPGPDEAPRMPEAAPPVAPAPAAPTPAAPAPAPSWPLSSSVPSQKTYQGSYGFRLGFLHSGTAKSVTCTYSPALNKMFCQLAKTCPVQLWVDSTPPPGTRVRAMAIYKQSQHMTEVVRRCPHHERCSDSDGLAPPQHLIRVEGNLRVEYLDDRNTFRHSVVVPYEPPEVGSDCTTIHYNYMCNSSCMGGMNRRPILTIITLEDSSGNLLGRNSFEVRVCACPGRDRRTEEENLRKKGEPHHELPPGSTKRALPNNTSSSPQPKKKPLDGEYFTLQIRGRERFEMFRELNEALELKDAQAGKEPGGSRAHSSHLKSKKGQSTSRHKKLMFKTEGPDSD
# Method in brief: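 An inducible beta-lactamase reporter in HCT116 cells signals p53 pathway activation. After 16 h chemical exposure at 37C, cells load CCF4-AM substrate for 2 h at room temperature; activity is the cleaved/uncleaved emission ratio relative to DMSO.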
# [3] = TOX21_p53_BLA_p3_viability: Viability Assessment in the Tox21 HCT-116 p53 Agonism Beta-lactamase Assay, Phase 3 (AID 2283593);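 further: cells exposed to compound for 16 h before reading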
# Method in brief: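 HCT-116 cells (4000/well) rested 5 h at 37C, then got DMSO compounds by pin tool (217-fold dilution) for 16 h at 37C, 5% CO2. After the bla read, CellTiter-Glo was added and luminescence read at 30 min, room temperature.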
# [4] = target: Cellular tumor antigen p53 (Homo sapiens) (UniProt P04637); experiment: TOX21_p53_BLA_p3_ratio: Tox21 HCT-116 p53 Agonism Beta-lactamase Assay, Ratio, Phase 3 (AID 2283596)
# Method in brief: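 HCT116 p53-bla cells (4000/well) given compound in DMSO (217-fold dilution) after 5 h, incubated 16 h at 37C. CCF4-AM substrate 2 h at room temperature; 460/530 nm emission ratio, gain fitted against DMSO.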
# [5] = TOX21_p53_BLA_p4_viability: Viability Assessment in the Tox21 HCT-116 p53 Agonism Beta-lactamase Assay, Phase 4 (AID 2283597);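 further: hits lower the luminescence signal meaning cytotoxicity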
# Method in brief: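 Compound exposure of HCT116 cells lasts 16 h at 37C, 5% CO2, with DMSO stocks diluted 217-fold. Cellular ATP is then quantified by CellTiter-Glo luminescence after 30 min at room temperature.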
# [6] = target: Cellular tumor antigen p53 (Homo sapiens) (UniProt P04637); experiment: TOX21_p53_BLA_p5_ratio: Tox21 HCT-116 p53 Agonism Beta-lactamase Assay, Ratio, Phase 5 (AID 2283599)
# Method in brief: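 HCT-116 cells carrying a p53-inducible beta-lactamase reporter were seeded at 4000 cells/well and dosed after 5 h with compound in DMSO (217-fold dilution). After 16 h at 37C, CCF4-AM substrate was added for 2 h, and the 460/530 nm emission ratio was scored as gain-of-signal versus DMSO.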
# [7] = TOX21_p53_BLA_p5_viability: Viability Assessment in the Tox21 HCT-116 p53 Agonism Beta-lactamase Assay, Phase 5 (AID 2283600)
# Method in brief: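 Counter-readout for cytotoxicity: ATP-dependent luminescence from CellTiter-Glo, read in the beta-lactamase wells after 30 min at RT, following a 16 h compound exposure at 37C.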
# [8] = target: Cellular tumor antigen p53 (Homo sapiens) (UniProt P04637); experiment: TOX21_p53_BLA_p4_ratio: Tox21 HCT-116 p53 Agonism Beta-lactamase Assay, Ratio, Phase 4 (AID 2283601)
# Method in brief: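 HCT116 cells carrying an inducible beta-lactamase reporter were plated at 4000 cells/well, rested 5 h, then exposed to compounds in DMSO (217-fold dilution) for 16 h at 37C. CCF4-AM substrate was loaded 2 h at room temperature; 460/530 nm emission ratio scored gain-of-signal versus DMSO.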
smiles,measurement,setting,value
NC(=O)NNc1ccccc1,outcome,[1],inactive
same,outcome,[2],inactive
same,outcome,[3],inactive
same,AC50,[4],0.000125 µM (active)
same,outcome,[4],inactive
same,outcome,[5],inactive
same,outcome,[6],inactive
same,outcome,[7],inactive
same,AC50,[8],6.08e-05 µM (active)
same,outcome,[8],inactive
CC(C)(S)C(=O)N[C@@H](CS)C(=O)O,outcome,[1],inactive
same,outcome,[2],inactive
same,outcome,[3],inactive
same,outcome,[4],inactive
same,outcome,[5],inactive
same,outcome,[6],inactive
CCN1CCCC1CNC(=O)c1cc(S(=O)(=O)CC)ccc1OC (stereo not drawn),outcome,[1],inactive
same,outcome,[2],inactive
same,outcome,[3],inactive
same,outcome,[4],inactive
same,outcome,[5],inactive
CON=C1C[C@]2(C[C@@H]3C[C@@H](C/C=C(\C)C[C@@H](C)/C=C/C=C4\CO[C@@H]5[C@H](O)C(C)=C[C@@H](C(=O)O3)[C@]45O)O2)O[C@H](/C(C)=C/C(C)C)[C@H]1C,AC50,[1],8.61 µM (active) and 8.38 µM (active)
same,AC50,[2],21 µM (active)
same,outcome,[2],inactive
same,AC50,[3],17.2 µM (active) and 13.8 µM (active)
same,AC50,[4],35.2 µM (active) and 21.3 µM (active)
same,AC50,[5],9.09 µM (active) and 8.73 µM (active)
same,AC50,[6],22 µM (active)
same,outcome,[6],inactive
same,AC50,[7],17.3 µM (active) and 10.7 µM (active)
same,AC50,[8],18.8 µM (active)
same,outcome,[8],inactive
CC1=CC(=C(c2ccc(N)cc2)c2ccc(N)cc2)C=CC1=N,outcome,[1],inactive
same,AC50,[2],19.9 µM (active)
same,outcome,[2],inactive
same,outcome,[3],inactive
same,outcome,[4],inactive
same,outcome,[5],inactive
same,outcome,[6],inactive
same,outcome,[7],inactive
same,outcome,[8],inactive
COC1=C(OC)C(=O)C(C/C=C(\C)CC/C=C(\C)CC/C=C(\C)CC/C=C(\C)CC/C=C(\C)CC/C=C(\C)CC/C=C(\C)CC/C=C(\C)CC/C=C(\C)CCC=C(C)C)=C(C)C1=O,outcome,[1],inactive
same,outcome,[2],inactive
same,outcome,[3],inactive
same,AC50,[4],42.8 µM (active)
same,outcome,[4],inactive
same,outcome,[5],inactive
same,outcome,[6],inactive
same,outcome,[7],inactive
same,outcome,[8],inactive
CCC[C@@H]1C[C@@H](C(=O)N[C@@H]([C@H]2O[C@H](SC)[C@H](O)[C@@H](O)[C@H]2O)[C@@H](C)O)N(C)C1,outcome,[1],inactive
same,outcome,[2],inactive
same,outcome,[3],inactive
same,outcome,[4],inactive
CC(C)(C)CC(C)(C)c1ccc(OCCO)cc1,outcome,[1],inactive
same,AC50,[2],5.43 µM (active)
same,outcome,[2],inactive
same,outcome,[3],inactive
same,outcome,[4],inactive
same,AC50,[5],35.6 µM (active)
same,outcome,[5],inactive
same,outcome,[6],inactive
same,outcome,[7],inactive
same,outcome,[8],inactive
CC(=O)Nc1ccc(C=NNC(N)=S)cc1,outcome,[1],inactive
same,outcome,[2],inactive
same,outcome,[3],inactive
same,outcome,[4],inactive
same,outcome,[5],inactive
same,outcome,[6],inactive
O=[N+]([O-])c1cccc(C(F)(F)F)c1,outcome,[1],inactive
same,outcome,[2],inactive
same,outcome,[3],inactive
same,outcome,[4],inactive
COc1cc(/C=C/C(=O)O[C@H]2CC[C@]34C[C@]35CC[C@]3(C)[C@@H]([C@H](C)CCC=C(C)C)CC[C@@]3(C)[C@@H]5CC[C@H]4C2(C)C)ccc1O,outcome,[1],inactive
same,outcome,[2],inactive
same,AC50,[3],26.8 µM (active)
same,outcome,[3],inactive
same,AC50,[4],23 µM (active)
same,outcome,[4],inactive
same,outcome,[5],inactive
same,AC50,[6],13.3 µM (active)
same,outcome,[6],inactive
same,outcome,[7],inactive
C[C@@H](O)[C@H]1C(=O)N2C(C(=O)O)=C(SCCN=CN)C[C@H]12,outcome,[1],inactive
same,outcome,[2],inactive
same,outcome,[3],inactive
same,outcome,[4],inactive
same,outcome,[5],inactive
same,outcome,[6],inactive
O=C(O)c1ccc(S(=O)(=O)N(Cl)Cl)cc1,outcome,[1],inactive
same,AC50,[2],64.5 µM (active)
same,outcome,[2],inactive
same,outcome,[3],inactive
same,outcome,[4],inactive
same,outcome,[5],inactive
same,outcome,[6],inactive
same,outcome,[7],inactive
same,outcome,[8],inactive
CC(C)[C@H](N)C(=O)OCCOCn1cnc2c(=O)[nH]c(N)nc21,outcome,[1],inactive
same,outcome,[2],inactive
same,outcome,[3],inactive
same,outcome,[4],inactive
same,outcome,[5],inactive
CC(COc1ccccc1)N(CCCl)Cc1ccccc1 (stereo not drawn),outcome,[1],inactive
same,outcome,[2],inactive
same,AC50,[3],54.6 µM (active) and 79.1 µM (active)
same,outcome,[3],inactive
same,AC50,[4],23.1 µM (active)
same,outcome,[4],inactive
same,outcome,[5],inactive
same,outcome,[6],inactive
same,outcome,[7],inactive
same,outcome,[8],inactive
CCOC(=O)c1ccc(OCCN2C[C@H](O)[C@@H](O)[C@H](O)[C@H]2CO)cc1,outcome,[1],inactive
same,outcome,[2],inactive
same,outcome,[3],inactive
NC[C@H]1O[C@H](O[C@H]2[C@H](O)[C@@H](O[C@H]3O[C@H](CO)[C@@H](O)[C@H](N)[C@H]3O)[C@H](N)C[C@@H]2N)[C@H](O)[C@@H](O)[C@@H]1O,outcome,[1],inactive
same,AC50,[2],3.79 µM (active)
same,outcome,[2],inactive
same,outcome,[3],inactive
same,outcome,[4],inactive
same,outcome,[5],inactive
same,AC50,[6],3.34 µM (active)
same,outcome,[7],inactive
same,outcome,[8],inactive
COC(=O)[C@H]1[C@H]2C[C@H]3c4[nH]c5ccccc5c4CCN3C[C@H]2CC[C@@H]1O,outcome,[1],inactive
same,outcome,[2],inactive
same,outcome,[3],inactive
same,outcome,[4],inactive
CCOc1cccc(N)c1,outcome,[1],inactive
same,outcome,[2],inactive
same,outcome,[3],inactive
CO[C@H]1C[C@@H]2CC[C@@H](C)[C@@](O)(O2)C(=O)C(=O)N2CCCC[C@H]2C(=O)O[C@H]([C@H](C)C[C@@H]2CC[C@@H](O)[C@H](OC)C2)CC(=O)[C@H](C)/C=C(\C)[C@@H](O)[C@@H](OC)C(=O)[C@H](C)C[C@H](C)\C=C/C=C/C=C/1C,AC50,[1],18.1 µM (active) and 20.6 µM (active)
same,AC50,[2],29.7 µM (active)
same,outcome,[2],inactive
same,AC50,[3],33.3 µM (active) and 22.4 µM (active)
same,AC50,[4],41 µM (active) and 40.8 µM (active)
same,AC50,[5],17.5 µM (active) and 17.7 µM (active)
same,AC50,[6],35.1 µM (active) and 34.8 µM (active)
same,AC50,[7],23.7 µM (active) and 23.9 µM (active)
same,AC50,[8],21.7 µM (active) and 20.8 µM (active)
CCO[Si](C)(CCCOCC1CO1)OCC (stereo not drawn),outcome,[1],inactive
same,outcome,[2],inactive
same,outcome,[3],inactive
same,outcome,[4],inactive
same,outcome,[5],inactive
same,outcome,[6],inactive
OCc1cc(C(O)CNCCCCCCOCCCCc2ccccc2)ccc1O (stereo not drawn),outcome,[1],inactive
same,outcome,[2],inactive
same,outcome,[3],inactive
same,outcome,[4],inactive
same,AC50,[5],28.2 µM (active)
same,outcome,[5],inactive
same,outcome,[6],inactive
same,outcome,[7],inactive
same,outcome,[8],inactive
C=Cc1ccc(S(=O)(=O)O)cc1,outcome,[1],inactive
same,outcome,[2],inactive
same,outcome,[3],inactive
same,outcome,[4],inactive
same,AC50,[5],46.1 µM (active)
same,outcome,[5],inactive
same,outcome,[6],inactive
same,outcome,[7],inactive
same,outcome,[8],inactive
C#C[C@]1(OC(C)=O)CC[C@H]2[C@@H]3CCC4=C[C@@H](OC(C)=O)CC[C@@H]4[C@H]3CC[C@@]21C,AC50,[1],36.9 µM (active) and 34.4 µM (active)
same,outcome,[2],inactive
same,AC50,[3],37.3 µM (active)
same,outcome,[3],inactive
same,outcome,[4],inactive
same,outcome,[5],inactive
same,AC50,[6],43 µM (active)
same,outcome,[6],inactive
same,AC50,[7],36.7 µM (active)
same,outcome,[7],inactive
same,outcome,[8],inactive
C=CCn1c(=O)n(CC=C)c(=O)n(CC=C)c1=O,outcome,[1],inactive
same,outcome,[2],inactive
same,outcome,[3],inactive
same,outcome,[4],inactive
same,outcome,[5],inactive
same,outcome,[6],inactive
same,outcome,[7],inactive
CC(=O)Oc1ccc(C(c2ccc(OC(C)=O)cc2)c2ccccn2)cc1,outcome,[1],inactive
same,AC50,[2],11.4 µM (active) and 2.16 µM (active)
same,outcome,[3],inactive
same,AC50,[4],1.55 µM (active) and 3.98 µM (active)
same,AC50,[5],1.4 µM (active) and 2.68 µM (active)
same,AC50,[6],1.18 µM (active)
same,outcome,[6],inactive
same,outcome,[7],inactive
same,AC50,[8],5.22 µM (active)
same,outcome,[8],inactive
Cc1cc(O)c2c(O)c3c(O)cccc3cc2c1,outcome,[1],inactive
same,outcome,[2],inactive
same,outcome,[3],inactive
same,outcome,[4],inactive
same,outcome,[5],inactive
same,outcome,[6],inactive
same,outcome,[7],inactive
C#C[C@]1(O)CC[C@H]2[C@@H]3[C@H](C)CC4=C(CCC(=O)C4)[C@H]3CC[C@@]21C,outcome,[1],inactive
same,outcome,[2],inactive
same,outcome,[3],inactive
same,outcome,[4],inactive
same,outcome,[5],inactive
same,outcome,[6],inactive
same,outcome,[7],inactive
